From PubChem BioAssay (NCI) come the findings set out here.

Assay in all cases: NCI-60 one-dose screen, 48 h (100 = growth as untreated, 0 = no growth, -100 = all killed)
For one assay, the system named is T-47D breast. The following applies: 10 µM.
The next assay relates to BT-549 breast. The following applies: 10 µM unless noted.
A further assay concerns MDA-MB-435 melanoma. To be noted: 10 µM unless noted.
Another assay concerns SW-620 colon. To be noted: 10 µM unless noted.
A further assay has as its system MCF7 breast. The following applies: 10 µM unless noted.
A further assay relates to HCT-116 colon. To be noted: 10 µM unless noted.
A further assay relates to HCC-2998 colon. The following applies: 10 µM unless noted.
For another assay, the system named is KM12 colon. The following applies: 10 µM unless noted.

The structures appear in SMILES notation. The panel holds about 83,000 compounds, 20% with a hit somewhere; the sample as a whole holds those more often.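 Cell lines were cultured in 96-well plates, exposed to a single compound concentration, and assessed for percent growth 48 hours later.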 Values without a mark were called inactive. Active and inactive are the calls of the source. How the source made its calls: active means growth percent below 10; inactive means the rest.

For `COc1cc(C(F)(F)F)ccc1-c1cc(-c2ccc(F)cc2)n[nH]1`, the growth in the assay with T-47D breast was 62.7%; in the assay with BT-549 breast, 106%; in the assay with MDA-MB-435 melanoma, 96%; in the assay on SW-620 colon, 98.3%; with MCF7 breast, 50.4%; with HCT-116 colon, 82.2%. Further, the growth is 108% in the assay with HCC-2998 colon and 88.1% in the assay on KM12 colon.
`COc1ccc(/C=C(\C#N)c2ccc(OC)cc2)cc1`: the growth is 47.4% in the assay with T-47D breast; 95% in the assay on BT-549 breast; 2.31% (active) in the assay on MDA-MB-435 melanoma; 38.6% with SW-620 colon; 36.8% with MCF7 breast; 55.4% in the assay on HCT-116 colon. Further, the growth with KM12 colon was 28.4%.
With `Cc1ccc(C2SCC(=O)N2NC(=O)c2[nH]c3ccc(F)cc3c2-c2ccccc2)cc1` (stereo not given), the growth was 91.3% with T-47D breast; 93.2% with BT-549 breast; 96.3% in the assay on MDA-MB-435 melanoma; 102% with SW-620 colon; 93.1% in the assay with MCF7 breast; 80.1% with HCT-116 colon. The values for the growth with HCC-2998 colon and in the assay on KM12 colon were 70.2% and 96.1%, respectively.
`O=C1c2ccccc2C(=O)c2c(Nc3ccc(CCO)cc3)ccc(O)c21`: the growth in the assay with T-47D breast is 33.2%; in the assay with BT-549 breast, 53.3%; in the assay with MDA-MB-435 melanoma, 88.4%; in the assay with SW-620 colon it was 65.8%; in the assay on MCF7 breast, 33.7%; in the assay on HCT-116 colon it was 68.6%. For the same compound, the growth with KM12 colon was 76.2%.
Take `O=S(=O)(/N=C1C=C/C(=N\S(=O)(=O)c2ccccc2)c2ccccc2\1)c1ccccc1`: the growth was 93.1% in the assay with T-47D breast; 104% with BT-549 breast; 0.648% (active) in the assay on MDA-MB-435 melanoma; 112% with SW-620 colon; 84.1% with MCF7 breast; 94.5% in the assay on HCT-116 colon. Besides, the growth with KM12 colon is 101%.
`CC(C)OC1=C(Cl)C(=O)c2ccccc2C1=O`: the growth in the assay on T-47D breast was -24.6% (active); in the assay with BT-549 breast it was 59.7%; in the assay on MDA-MB-435 melanoma it was 97.3%; with SW-620 colon, 56.6%; in the assay on MCF7 breast it was 73.2%; with HCT-116 colon, 39.4%. Further, the growth in the assay with KM12 colon was 41.2%.
On to `O/N=C/c1cccs1`, for which the growth with T-47D breast is 111%; with BT-549 breast it was 112%; in the assay on MDA-MB-435 melanoma it was 99.8%; in the assay with SW-620 colon, 104%; in the assay on MCF7 breast, 99.2%; with HCT-116 colon it was 102%. For the same compound, the growth in the assay on HCC-2998 colon was 111%; in the assay on KM12 colon it was 110%.
Regarding `O=C1c2ccccc2-c2nnc(-c3ccc(Br)cc3)cc21`, the growth with T-47D breast is 52.7%; in the assay on BT-549 breast it was 71.5%; with MDA-MB-435 melanoma, -69.1% (active); with SW-620 colon it was 73.3%; in the assay with MCF7 breast it was 14.8%; in the assay with HCT-116 colon it was 1.98% (active). Also, the growth in the assay with KM12 colon was 64%.
For the compound `CN1CCn2c(c(Sc3ccc(C(=O)NO)cc3)c3ccccc32)C1=O`, the growth was 14.6% in the assay on T-47D breast; 2.47% (active) with BT-549 breast; -74.6% (active) in the assay on MDA-MB-435 melanoma; -14.4% (active) with SW-620 colon; 27.1% in the assay on MCF7 breast; -39.3% (active) with HCT-116 colon. Moreover, the growth in the assay on KM12 colon is -51.4% (active).
Regarding `CC1=C(C/C=C(\C)CCC[C@H](C)CCC[C@H](C)CCCC(C)C)C(=O)c2ccccc2C1=O`, the growth with T-47D breast was 110%; in the assay with BT-549 breast, 96.7%; with MDA-MB-435 melanoma, 108%; with SW-620 colon, 104%; with MCF7 breast it was 108%; in the assay with HCT-116 colon, 98.8%. Moreover, the growth with HCC-2998 colon is 108%; in the assay with KM12 colon, 105%.
As for `O=C(COc1cccc(/C=C2\COc3ccccc3C2=O)c1)c1ccccc1`, the growth in the assay with T-47D breast was 75.3%; in the assay on BT-549 breast, 45.5%; in the assay with MDA-MB-435 melanoma, 43.1%; with SW-620 colon it was -81.7% (active); in the assay with MCF7 breast, 7.63% (active); in the assay with HCT-116 colon, 3.67% (active). The growth with KM12 colon was 31.6%.
`CCOc1ccc(/C=N\N2CCCCCC2)cc1OCC`: the growth in the assay with T-47D breast is 99.1%; with BT-549 breast, 96.2%; in the assay with MDA-MB-435 melanoma it was 53.2%; with SW-620 colon, 114%; in the assay on MCF7 breast it was 96%; in the assay with HCT-116 colon, 99.5%. The growth in the assay on KM12 colon was 103%.
With `Cc1c(C)n(CC(O)CNC2CCCCC2C)c2ccccc12` (stereo not given), the growth in the assay with T-47D breast was -10.5% (active); with BT-549 breast, -94.3% (active); with MDA-MB-435 melanoma, -67.9% (active); in the assay with SW-620 colon it was -77% (active); with MCF7 breast it was -23.4% (active); with HCT-116 colon, -81.9% (active). The growth in the assay with KM12 colon was -77.9% (active).
With `COC(=O)C1C2CC3c4[nH]c5cc(OC)ccc5c4CCN3CC2CC(OC2CCCCO2)C1OC` (stereo not given), the growth in the assay on T-47D breast is 108%; with BT-549 breast it was 97.2%; in the assay with MDA-MB-435 melanoma, 101%; in the assay on SW-620 colon, 100%; with MCF7 breast, 95.8%; with HCT-116 colon, 103%. Also, the growth with KM12 colon is 105%.
In the case of `CCN(c1ccc(C(=O)N2CCN(c3ccccc3)CC2)cc1)S(C)(=O)=O`, the growth with T-47D breast is 93.2%; with BT-549 breast, 108%; in the assay with MDA-MB-435 melanoma it was 106%; in the assay with SW-620 colon, 108%; in the assay with MCF7 breast, 95.9%; in the assay on HCT-116 colon, 101%. In addition, in the assay on KM12 colon, the growth is 101%.
Turning to `Oc1ccccc1/C=N/Nc1nc2ccccc2s1`, the growth in the assay on T-47D breast was 37.8%; with BT-549 breast it was 51.4%; in the assay with MDA-MB-435 melanoma, 56.9%; in the assay on SW-620 colon, 50.1%; in the assay on MCF7 breast it was 20.2%; in the assay on HCT-116 colon, 41.2%. Further, the growth with KM12 colon is 22.1%.
Take `O=C(COc1ccc(/C=C2\CSc3ccccc3C2=O)cc1)c1ccc(Cl)cc1`: the growth is 94.8% in the assay on T-47D breast; 110% in the assay with BT-549 breast; 95.6% in the assay on MDA-MB-435 melanoma; 115% in the assay with SW-620 colon; 114% in the assay with MCF7 breast; 94.1% with HCT-116 colon. Also, the growth with KM12 colon is 106%.
On to `Cc1nc2cc(Nc3nc(Nc4ccc(F)cc4)nc(N4CCN(C)CC4)n3)ccc2n1Cc1ccccc1`, for which the growth in the assay on T-47D breast is -10.7% (active); in the assay on BT-549 breast it was -49.9% (active); in the assay on MDA-MB-435 melanoma, 0.19% (active); with SW-620 colon, 15.6%; in the assay with MCF7 breast, 17.9%; in the assay on HCT-116 colon, -16.3% (active). Moreover, the growth with KM12 colon was 17%.
